ELG1 genotox – induces genotoxicity in HEK293T cells with luciferase-tagged ELG1; HEK293T ELG1-luciferase reporter, luminescence, 16 h; Potency, µM (top dose mostly 46 µM), inactives show at the top dose activity change, positive = activation, hits mostly activators; 330,000 tested, 1.3% active; AID 504466; also: % of control where 0% means no effect; nearly all actives have a fitted effect of over 60% in size
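Genotoxicity was scored as increased ELG1-luciferase reporter signal, measured by ONE-Glo luminescence (30 min, room temperature). Compound or vehicle exposure of the HEK293T reporter cells lasted 16 hr at 37°C.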
NPC1 promoter act – NPC1 promoter activation | Huh7 NPC1 promoter luciferase reporter, 24 h | Potency, µM (titrated, usually from 9.22 µM), for the others: top-dose activation, usual class: activators | 320,000 tested, 2.4% active; also: % of control where 0% means no effect; nearly all actives have a fitted effect of over 60% in size
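Quantitative HTS used a cell-based reporter: Huh7 cells stably bearing the NPC1 promoter upstream of luciferase were treated with compounds for 24 h, and promoter activation was read as luminescence.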
Rab9 promoter act – activates the Rab9 promoter. 320,000 tested, 2.8% active. Huh7 Rab9 promoter-luciferase reporter, luminescence, 24 h. Potency, µM (top dose mostly 9.22 µM), for inactives: at the highest dose activation, negative = inhibition, most hits filed as activators; also: % of control where 0% means no effect; nearly all actives have a fitted effect of over 60% in size
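Huh7 cells stably carrying a Rab9 promoter-luciferase reporter, 1500 cells per well in OP-MEM I with 10% FBS, treated with compound 24 hours at 37C. Luciferase activity read by luminescence after 10 minutes with Amplite reagent.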
FLuc counter – counter-screen for miR-21 project: firefly luciferase inhibitors or activators | purified FLuc, Km substrates, luminescence inhibition | 360,000 tested, 6.9% active | Potency, µM (top dose mostly 57.5 µM), for inactives: at the top dose activity change, negative = inhibition, usual class: inhibitors | AID 588342 | P08659;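 also: plate controls were vehicle for no effect and reference inhibitor for full effect; nearly all actives have a fitted effect of over 55% in size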
Target sequence (P08659 whole entry, looked up): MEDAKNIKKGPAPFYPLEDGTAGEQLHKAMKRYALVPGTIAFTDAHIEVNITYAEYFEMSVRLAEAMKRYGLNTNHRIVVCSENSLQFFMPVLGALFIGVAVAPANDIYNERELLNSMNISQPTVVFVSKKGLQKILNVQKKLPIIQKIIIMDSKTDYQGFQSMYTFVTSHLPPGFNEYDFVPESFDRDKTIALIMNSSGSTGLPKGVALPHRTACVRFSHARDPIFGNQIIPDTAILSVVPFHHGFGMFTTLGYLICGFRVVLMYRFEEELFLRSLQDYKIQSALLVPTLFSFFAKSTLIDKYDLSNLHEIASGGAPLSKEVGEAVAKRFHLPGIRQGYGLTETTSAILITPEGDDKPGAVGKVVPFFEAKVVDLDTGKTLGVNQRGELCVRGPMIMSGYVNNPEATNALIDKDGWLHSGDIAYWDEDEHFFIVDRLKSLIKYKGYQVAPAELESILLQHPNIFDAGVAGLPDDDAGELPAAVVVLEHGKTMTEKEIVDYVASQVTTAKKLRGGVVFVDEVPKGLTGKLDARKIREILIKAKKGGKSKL
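Purified P. pyralis luciferase, 10 nM final, with Km-level 10 uM D-luciferin and 10 uM ATP in 50 mM Tris acetate pH 7.5, 10 mM Mg acetate, 0.01% Tween-20, 0.05% BSA; 6-point qHTS titration about 60 µM downward; luminescence read.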
SMN2 splice up – enhancers of SMN2 splice variant expression | HEK293 SMN2-luciferase splicing reporter, luminescence, 30-36 h | Potency, µM (titrated, usually from 46.1 µM), for inactives: at the highest dose activity change, positive = activation, hits mostly activators | 210,000 tested, 2.8% active | AID 1458; also: % of control where 0% means no effect; nearly all actives have a fitted effect of over 55% in size
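qHTS luciferase splicing reporter: luminescence rises when SMN2 exon 7 is included in transfected HEK293 cells. Compound exposure lasted 30-36 h at 37C, with 4.5 mM final sodium butyrate as control, followed by a ONE-Glo read.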
ELG1 repair inh – ELG1-dependent DNA repair inhibition. HEK293T ELG1-luciferase reporter, luminescence, 16 h; DNA damage induced by 5-fluorouridine. Potency, µM (series often up to 46.1 µM), for inactives: top-dose activity change, negative = inhibition, actives largely listed as inhibitors. 330,000 tested, 2.3% active. AID 504467; also: % is scaled to controls: 0 for no effect and ±100 for the full control effect; nearly all actives have a fitted effect of over 55% in size
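Quantitative HTS, concentration-response format. 2,000 cells/well co-treated with 5-fluorouridine and compound, 16 hr in 5% CO2 at 37 °C; ONE-Glo luminescence read after 30 min.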
Numbers without * were called inactive; ? = inconclusive; · = no result shown. A selection: hits, their analogues and other compounds. The true share with any hit is near 9.3%. Calls follow the shape of the dose curve; as a rule, active = well fitted curve in the direction sought with a large enough effect; inconclusive = small, poorly fitted or top-dose-only effect, or another doubt; inactive = no such curve, though single readings can be large; an effect the other way counts as inactive or inconclusive. Potency is read from the fitted curve at half-maximal effect.

SMILES | ELG1 genotox | NPC1 promoter act | Rab9 promoter act | FLuc counter | SMN2 splice up | ELG1 repair inh
CCn1nc(C(=O)N[C@@H](CCSC)c2nc3ccccc3[nH]2)c2ccccc2c1=O | 15.5% | 2.0% | 0.0% | 10.7µM* | 17.8% | -15.2%
Cc1cccc(-c2noc(-c3cc4ccccc4oc3=O)n2)c1 | ? | 3.16µM* | 2.82µM* | 1.35µM* | ? | ?
Cc1ccc2c(c1)C(Cc1ccccc1F)C(=O)N2 (configuration not stated) | · | · | · | -10.4% | · | ·
Cn1c(-c2ccc(Cl)cc2)cnc1N | -2.0% | 9.0% | 7.4% | -0.4% | -4.2% | 16.6%
c1ccc(-c2csc(-c3ccc(-c4csnn4)cc3)n2)cc1 | ? | 28.6% | ? | ? | · | ?
Cc1ccccc1CC1(CO)CCCN(C(=O)Cc2c(F)ccc(F)c2F)C1 (configuration not stated) | -3.1% | -4.7% | 2.5% | 0.0% | · | -15.7%
COCC1CCCN(Cc2cn(-c3ccccc3F)nc2-c2cc(C)sc2C)C1 (configuration not stated) | -3.1% | -7.0% | -9.1% | 4.8% | · | 4.5%
CCOC(=O)c1cnc(SCc2ccc(C)cc2)nc1N | 23.1µM* | ? | 22.6% | 16.9µM* | 11.2µM* | ?
COc1cc(NC(=O)CCn2c(=S)oc3ccccc32)cc(OC)c1OC | ? | -1.8% | -0.5% | 0.2% | · | -6.5%
COC(=O)c1cc(NC(=O)c2cc3sccc3n2Cc2ccc(Cl)cc2)cc(C(=O)OC)c1 | · | · | · | 0.9% | -6.8% | ·
CCOC(=O)c1c(NC(=S)NNS(=O)(=O)c2ccc(Br)cc2)sc2c1CCCCC2 | -12.8% | -1.1% | -10.4% | -0.9% | · | ?
CN1C(=O)N(CC(=O)N2CCN(S(=O)(=O)Cc3ccccc3)CC2)C(=O)C12CCCCC2 | -2.0% | -0.8% | -11.9% | 2.8% | · | 3.0%
O=C(NCc1ccc2c(c1)OCO2)Nc1cccc(Cl)c1 | ? | 28.2% | 25.5% | ? | · | ?
Cc1nc2c(C)cccc2cc1C(=O)N/N=C/c1ccc(C(=O)O)cc1 | 0.4% | 0.8% | 0.3% | 16.9µM* | 2.8% | -2.3%
O=S(=O)(c1ccc2ccccc2c1)N1CCC(c2nc(-c3ccncc3)no2)CC1 | -0.3% | -17.2% | -20.9% | 0.0% | -78.2% | 13µM*
CC(=O)N(C1=C(N2CCOCC2)C(=O)c2ccccc2C1=O)c1ccc(C(=O)O)cc1 | -15.9% | -44.6% | -35.0% | -4.7% | · | 23.1µM*
Cc1[nH]n(-c2cccc(Cl)c2)c(=O)c1-c1ccccc1 | -6.3% | 1.5% | 12.3% | ? | -36.1% | -6.7%
CC(=O)c1ccc(NC(=O)/C=C/c2ccc(C)o2)cc1 | · | · | · | 7.57µM* | 12.6µM* | ·
CC(Oc1ccc2c3c(c(=O)oc2c1)CCCC3)C(=O)NCc1ccncc1 (configuration not stated) | -6.4% | -1.2% | 1.2% | -6.3% | · | ?
Cc1nn(Cc2ccc(Cl)cc2)c(C)c1NC(=O)c1cc(-c2ccc3c(c2)OCO3)on1 | -10.0% | -5.5% | -6.1% | 0.8% | -53.7% | 18.4µM*
O=S(=O)(c1cccc2nonc12)N1CCCCC1 | -3.7% | 0.9% | -3.5% | 0.3% | · | 11.2%
COc1ccc(NC(=O)c2c(Cl)n(C)c3ccccc23)cc1 | 16.8% | 27.5% | 27.6% | 9.53µM* | ? | ?
Cc1ccnc2c1ccc1c(C)ccnc12 | ? | -13.6% | -15.0% | -19.3% | · | 2.31µM*
O=C(COc1ccc(Cl)cc1Cl)N1CCCN(C(=O)COc2ccc(Cl)cc2Cl)CC1 | -12.4% | -1.6% | -2.2% | -9.2% | -34.1% | ?
CNC(=O)c1csc(-c2ccc(C)cc2)n1 | ? | ? | ? | 16.9µM* | 24.9% | ?
SMILES | ELG1 genotox | NPC1 promoter act | Rab9 promoter act | FLuc counter | SMN2 splice up | ELG1 repair inh
CC(C)C(=O)Nc1ccc(S(=O)(=O)N2CCC(c3nc4ccccc4[nH]3)CC2)cc1 | -3.6% | -4.9% | -0.6% | 9.8% | · | 5.8µM*
Cc1ccc(CCNC(=O)CC(C)CC2=NS(=O)(=O)c3ccccc3N2)cc1 (configuration not stated) | -2.8% | -4.7% | -4.8% | -0.2% | · | -5.9%
COc1cccc(NC(=O)Nc2cc(-c3cn4cccnc4n3)ccc2C)c1 | · | · | · | -14.5% | 11.5% | ·
Cc1nc(SCC(=O)Nc2ccc3c(c2)OCCO3)nc(C)c1C | 13.0% | 0.6% | 2.6% | -2.8% | ? | -0.3%
O=C(Nc1cc([N+](=O)[O-])ccc1O)c1ccc2c(c1)C(=O)N(Cc1ccco1)C2=O | 3.4% | 3.98µM* | 3.98µM* | ? | · | ?
CN(C)S(=O)(=O)c1ccc(NC(=O)/C=C/c2ccccc2Cl)cc1 | 1.4% | 4.1% | 7.8% | 21.3µM* | 9.3% | -10.9%
CCN(CC)S(=O)(=O)c1ccc(N=NC2=C(O)CC(C)(C)CC2=O)cc1 | 1.3% | -0.7% | -4.1% | -3.4% | -7.3% | 12.6%
O=C(CSc1nnc(-c2ccncc2)n1Cc1ccco1)OC1CCCCC1 | -6.5% | -3.1% | 2.7% | 3.9% | 24.3% | 4.3%
COc1ccc(NC(=O)CSCc2cnn(-c3ccccc3)c2-n2cccc2)cc1 | · | · | · | 4.5% | · | ·
COc1ccc(N=CC2=C(O)CC(C)(C)CC2=O)cc1 | ? | -2.2% | 10.6% | 19µM* | -11.6% | ?
Cc1ccc(C(c2c(O)cc(C)n(Cc3ccco3)c2=O)N2CCC(C)CC2)cc1 (configuration not stated) | · | · | · | -16.9% | · | ·
Cn1c(=O)c(NC2CCCCC2)c2c3c(cccc31)C(=O)c1ccccc1-2 | -11.8% | -4.0% | -17.1% | -3.9% | · | 18.3µM*
O=C(NC1CCSC1=O)c1ccccc1 (configuration not stated) | 1.6% | -1.9% | -1.2% | -0.8% | 15.3% | 9.2%
N#CC1(NC(=O)COC(=O)CNC(=O)c2sc3ccccc3c2Cl)CCCCC1 | 2.8% | -2.9% | -3.2% | ? | · | 11.8%
CCN(CC)c1ccc(NC(=O)c2ccc3c(c2)OCO3)cc1 | ? | ? | 2.24µM* | 6.75µM* | · | ?
COc1ccc2[nH]c(-c3cccc(F)c3)cc(=O)c2c1 | 13µM* | 22.3% | -6.1% | 15.1µM* | 11.2µM* | ?
O=C(COc1ccc(Br)cc1Br)NC(=O)NC1CCCC1 | ? | 3.55µM* | 3.55µM* | 9.53µM* | 14.1µM* | ?
COCCCn1c(SCC(=O)n2c(C)c(C)c3ccccc32)nnc1-c1ccoc1C | 18.4µM* | 1.0% | 17.3% | 4.6% | -10.1% | ?
CC(C)(C)c1ccc(C(=O)NCCCNC(=O)c2cccnc2)cc1 | 21.4% | 24.7% | ? | 16.9µM* | · | ?
O=C(NCCNc1ccccc1[N+](=O)[O-])c1cc(F)c(F)cc1Cl | ? | ? | ? | 19µM* | · | ?
